From PubChem BioAssay AID504915 (The Scripps Research Institute Molecular Screening Center, 2011) come the findings set out here.

Structures are written as SMILES. This is one part of the list. A number with no mark means an inactive call. Calls of active or inactive are those of the source. No stated cut-off is given here; in the data, active means activation above about 17%; inactive means the rest.

The target in this experiment is 5-hydroxytryptamine receptor 5A (Homo sapiens) (UniProt P47898). In words: HTR5A agonists, retest of hits, confirmation, cell-based, luminescence (AID 504915).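 Further: 0% = cells with vehicle only and 100% = full reference agonist response.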 Conditions: HTR5A agonist cell assay, at 9.3 µM, active compounds read high.
5-hydroxytryptamine receptor 5A (Homo sapiens), sequence (P47898 whole entry, looked up): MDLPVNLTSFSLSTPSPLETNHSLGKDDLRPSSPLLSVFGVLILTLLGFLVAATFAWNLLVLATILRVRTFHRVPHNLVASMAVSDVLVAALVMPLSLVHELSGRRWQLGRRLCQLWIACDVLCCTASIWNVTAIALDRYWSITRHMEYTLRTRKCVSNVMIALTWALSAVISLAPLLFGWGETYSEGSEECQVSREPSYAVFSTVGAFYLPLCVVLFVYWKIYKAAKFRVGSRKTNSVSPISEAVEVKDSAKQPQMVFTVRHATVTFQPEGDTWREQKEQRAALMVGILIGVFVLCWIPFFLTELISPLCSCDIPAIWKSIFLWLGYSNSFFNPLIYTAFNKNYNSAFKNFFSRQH
With `Cc1ccc(-c2csc(SCC(=O)Nc3cc(C)on3)n2)cc1`, the activation is 2.91%.

`c1ccc(-n2nc3ccccc3n2)cc1`: the activation was 1.33%.

In the case of `CCOC(=O)c1cnc2sccn2c1=O`, the activation is 5.5%.

As to `CC(C)OC(=O)c1c(NC(=O)c2ccco2)sc2c1CCCC2`, the activation was 0.39%.

Regarding `COc1cccc(/C=N/NC(=O)c2[nH]nc3c2CCc2ccccc2-3)c1O`, the activation is -2.75%.

As for `COc1ccc2[nH]cc(CCN3C(=O)c4ccc(C(=O)O)cc4C3=O)c2c1`, the activation is -2.36%.

For `CC(=O)c1c(C)[nH]c(C(=O)OCC(=O)Nc2c(C)cccc2C)c1C`, the activation is 1.01%.

For `COC(=O)c1cc(C(=O)OCC(=O)Nc2cc(C)on2)cc([N+](=O)[O-])c1`, the activation was 1.23%.

As for `COc1ccc(C(=O)O/N=C(\N)Cc2ccc(Cl)cc2Cl)cc1OC`, the activation was 10.9%.

Regarding `CN1c2ccc(C=O)c3c(C=O)ccc(c23)N(C)C1(C)C`, the activation is -0.75%.

Turning to `CCN(CC(=O)Nc1cccc(S(=O)(=O)N2CCCCC2)c1)Cc1ccccc1`, the activation is 1.96%.

With `COc1ccc(-c2ocnc2C(=O)Nc2ccc3c(c2)CCC3)cc1`, the activation was -0.96%.

For `COc1ccc(/C=C(\C#N)c2c[nH]c3ccccc23)cc1`, the activation was 0.48%.

Take `CNc1nnc(-c2ccco2)s1`: the activation is 0.94%.

Take `O=C(Nc1ccc(C(=O)N2CCOCC2)cc1)Nc1cccc(C(F)(F)F)c1`: the activation was 43.1% (active).

For the compound `CCCOc1ccc(C(=O)C(CCC(CNCC)C(=O)c2ccc(OCCC)cc2)CNCC)cc1` (centres undefined), the activation is -4.56%.

Regarding `CCC(C)NC(=O)CCCc1ccccc1` (centres undefined), the activation is 0.89%.

As for `c1cc(-c2nn[nH]n2)ccc1CN1CCCCC1`, the activation was -1.04%.

Turning to `CCOc1ccc(NC(=O)Nc2cc(C)on2)cc1`, the activation was -2.78%.

For `Cc1ccc(C(=O)N/C(=C/c2ccco2)C(=O)NCCc2c[nH]c3ccccc23)cc1C`, the activation is -0.29%.

On to `O=C(CC(O)(C(F)(F)F)C(F)(F)F)Nc1ccc(Cl)c(Cl)c1`, for which the activation was -1.59%.

Take `COc1cc2c(-c3ccc4c(c3)OCO4)c(-c3ccsc3)oc(=O)c2cc1OC`: the activation was -0.88%.

In the case of `COc1ccccc1S(=O)(=O)NCc1ccc(C(=O)N(C)Cc2ccc(F)cc2)cc1`, the activation is -2.33%.

For `CC1(C)C2CCC1(CS(=O)(=O)NCCc1c[nH]c3ccccc13)C(=O)C2` (centres undefined), the activation was 35.4% (active).
